Source: the supplement of paper PMC6609913
Where a name gives a salt, the structure may show the parent alone. ± gives the standard deviation of the averaged measurements. The full ranking holds about 1,300 compounds; the median of “normalised cell viability” is about 1, and the lowest 2% start at about 0.14. Many of the other results were omitted from the sample, so the lowest values are more common in it than they were.

System: V-C8 (BRCA2-deficient hamster cells)
Test: normalised cell viability (fraction of plate median); higher = more viable cells (less toxic)
Conditions: 5 µM
Outline: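 Cell viability was measured with a resazurin assay, normalised to the plate median (modified robust per cent of sample) and averaged over triplicate wells. Hamster V-C8 cells lacking BRCA2 and V-C8 cells with BRCA2 restored were seeded in 96-well plates. After 24 h, library drugs from 10 mM DMSO stocks were added at a final 5 μM in 100 μl medium and left for 3 days (screen 1) or 6 days (screen 2), with solvent-only wells alongside.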

Row | Compound | normalised cell viability (treatment time: 3 days) | normalised cell viability (treatment time: 6 days)
1 | O=C(CCCN1CCC(n2c(=O)[nH]c3ccccc32)CC1)c1ccc(F)cc1 [Benperidol] | 0.93 ± 0.029 | 0.969 ± 0.083
2 | NC(=O)OCCCc1ccccc1 [Phenprobamate] | 1.14 ± 0.049 | 1.08 ± 0.15
3 | CCN(C(C)=O)c1cccc(-c2ccnc3c(C#N)cnn23)c1 [Zaleplon] | 1.13 ± 0.075 | 0.981 ± 0.063
4 | CC1OC(OC2/C=C/C=C/C=C/C=C/CC/C=C/C=C/[C@H](C)[C@@H](O)[C@@H](C)[C@H](C)OC(=O)CC(O)CC(O)CC(O)CCC(O)C(O)C[C@]3(O)CC(O)C(C(=O)O)C(C2)O3)C(O)C(N)C1O (some centres undefined) [Nystatine] | 1.06 ± 0.055 | 0.905 ± 0.084
5 | C[C@]12C[C@H]3S[C@H]3C[C@@H]1CC[C@@H]1[C@@H]2CC[C@]2(C)[C@@H](O)CC[C@@H]12 [Epitiostanol] | 1.04 ± 0.012 | 1.033 ± 0.01
6 | COc1ccc(CN2CCNCC2)c(OC)c1OC [Trimetazidine dihydrochloride] | 1.05 ± 0.06 | 1.06 ± 0.023
7 | C[C@]12Cc3c[nH]nc3C[C@@H]1CC[C@@H]1[C@@H]2CC[C@@]2(C)[C@H]1CC[C@]2(C)O [Stanozolol] | 1.07 ± 0.064 | 1.06 ± 0.036
8 | Fc1ccc(C(OCCN2CCN(CCCc3ccccc3)CC2)c2ccc(F)cc2)cc1 | 0.159 ± 0.0052 | 0.182 ± 0.012
9 | CCCCCC[C@H]1C(=O)O[C@H](C)[C@H](NC(=O)c2cccc(NC=O)c2O)C(=O)O[C@@H](C)[C@@H]1OC(=O)CC(C)C [Antimycin A] | 0.152 ± 0.0026 | 0.12 ± 0.011
10 | C[C@H](N)[C@H](O)c1ccc(O)c(O)c1 [Levonordefrin] | 1.05 ± 0.05 | 1.02 ± 0.028
11 | C[C@]12CCC(=O)C=C1CC[C@@H]1[C@@H]2C(=O)C[C@]2(C)C(=O)CC[C@@H]12 [Adrenosterone] | 1.19 ± 0.085 | 1.11 ± 0.017
12 | COc1ccc(CCN2CCC(Nc3nc4ccccc4n3Cc3ccc(F)cc3)CC2)cc1 [Astemizole] | 0.13 ± 0.0054 | 0.099 ± 0.003
13 | C(#CCN1CCCC1)CN1CCCC1 [Tremorine dihydrochloride] | 1.09 ± 0.065 | 1.08 ± 0.06
14 | C=C(C)[C@@H]1[C@H]2OC(=O)[C@@H]1[C@]1(O)C[C@H]3O[C@]34C(=O)O[C@H]2[C@]14C [Picrotoxinin] | 1.007 ± 0.0066 | 1.11 ± 0.061
15 | C[N+]1(C)CCCC(OC(=O)C(O)(c2ccccc2)c2ccccc2)C1 (centres undefined) [Mepenzolate bromide] | 0.974 ± 0.054 | 1.08 ± 0.059
16 | CN[C@@H]1[C@@H](O)[C@@H](O[C@@H]2[C@@H](O)[C@H](O[C@H]3O[C@H](CN)CC[C@H]3N)[C@@H](N)C[C@H]2N)OC[C@]1(C)O.CN[C@@H]1[C@@H](O)[C@@H](O[C@@H]2[C@@H](O)[C@H](O[C@H]3O[C@H]([C@@H](C)N)CC[C@H]3N)[C@@H](N)C[C@H]2N)OC[C@]1(C)O.CN[C@@H]1[C@@H](O)[C@@H](O[C@@H]2[C@@H](O)[C@H](O[C@H]3O[C@H]([C@@H](C)NC)CC[C@H]3N)[C@@H](N)C[C@H]2N)OC[C@]1(C)O [Gentamicine sulfate] | 0.961 ± 0.029 | 0.955 ± 0.039
17 | C[CH2][Hg][S]c1ccccc1C(=O)[O-].[Na+] [Thimerosal] | 0.0995 ± 0.0026 | 0.126 ± 0.0061
18 | CCN[C@@H](C)Cc1cccc(C(F)(F)F)c1 [Dexfenfluramine hydrochloride] | 0.908 ± 0.092 | 1.02 ± 0.074
19 | C[C@@H]1O[C@@H](O[C@@H]2C=C3CC[C@@H]4[C@H](CC[C@]5(C)[C@@H](c6ccc(=O)oc6)CC[C@]45O)[C@@]3(C)CC2)[C@H](O)[C@H](O)[C@H]1O [Proscillaridin A] | 0.945 ± 0.013 | 0.908 ± 0.11
20 | CCC(C)C1O[C@]2(C=C[C@@H]1C)C[C@@H]1CC(C/C=C(\C)[C@@H](OC3C[C@H](OC)[C@@H](OC4C[C@H](OC)[C@@H](O)[C@H](C)O4)[C@H](C)O3)[C@@H](C)/C=C/C=C3\COC4[C@H](O)C(C)=CC(C(=O)O1)[C@]34O)O2 (some centres undefined) [Avermectin B1a] | 0.486 ± 0.016 | 0.475 ± 0.052
21 | S=C(NC1CCCCC1)N1CCC(c2cnc[nH]2)CC1 [Thioperamide maleate] | 1 ± 0.018 | 1.02 ± 0.014
22 | CN1CCN(C(=O)OC2c3nccnc3C(=O)N2c2ccc(Cl)cn2)CC1 (centres undefined) [Zopiclone] | 1.11 ± 0.05 | 1.04 ± 0.061
